Compound activity (PubChem BioAssay)
CYP2C9 activ = CYP2C9 (human) activation. P11712. recombinant CYP2C9, luciferin-H conversion, luminescence; stronger effect = higher value; factor 1 = untreated enzyme, 0 = blocked. activation factor at 5 µM. actives 1.4% (n = 96,000). AID 1024;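 active means activation factor of 2 or more for CYP2C9 at a 5 µM dose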;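 further: 0 = sulfaphenazole-blocked wells and 1 = vehicle-only wells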
PLAP act = activates human placental alkaline phosphatase. P05187. purified PLAP enzyme, luminescent substrate read-out; stronger effect = higher value. activation fold at 20 µM. actives 1.2% (n = 96,000); in the data active means activation fold above about 2
Target sequence (P05187 whole entry, looked up): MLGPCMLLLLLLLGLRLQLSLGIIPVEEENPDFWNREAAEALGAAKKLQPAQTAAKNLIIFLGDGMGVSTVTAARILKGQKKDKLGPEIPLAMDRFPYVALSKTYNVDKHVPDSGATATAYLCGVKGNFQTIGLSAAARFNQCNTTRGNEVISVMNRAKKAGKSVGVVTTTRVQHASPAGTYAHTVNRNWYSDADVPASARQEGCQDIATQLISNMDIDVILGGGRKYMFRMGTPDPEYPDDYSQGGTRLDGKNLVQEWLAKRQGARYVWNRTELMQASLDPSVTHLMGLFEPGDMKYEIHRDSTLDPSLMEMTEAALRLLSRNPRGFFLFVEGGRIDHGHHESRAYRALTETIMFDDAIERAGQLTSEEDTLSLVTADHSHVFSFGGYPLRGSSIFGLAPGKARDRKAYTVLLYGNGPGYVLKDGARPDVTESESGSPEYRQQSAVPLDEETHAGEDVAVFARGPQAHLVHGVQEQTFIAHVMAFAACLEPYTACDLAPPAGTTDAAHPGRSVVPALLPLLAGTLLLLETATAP
CYP2C19 inh = human CYP2C19 inhibition; CYP2C19 Supersomes, luciferin-H EGE luminescence, 30 min; inhibition, % at 5 µM; actives 21% (n = 96,000); AID 778;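 active means CYP2C19 inhibition above a set limit at 5 µM in the primary screen, cut at about 50% in these data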;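 further: plate controls were negative control wells for no effect and 2.5 mM tranylcypromine positive control for full effect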
CYP2C19 activ = increases human CYP2C19 enzyme activity; P33261; recombinant CYP2C19, luciferin-H EGE luminescence; stronger effect = higher value; 0 = fully inhibited enzyme, 1 = untreated enzyme; activation factor at 5 µM; 96,000 tested, under 10 active; AID 1025;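 active means activation factor of at least 2 at 5 µM in the primary screen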;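 further: 0 = wells with 2.5 mM tranylcypromine and 1 = vehicle-only wells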
CYP2C9 inhib = blocks human cytochrome P450 2C9 | CYP2C9 Supersomes, luciferin-H conversion, luminescence | inhibition, % at 5 µM | actives 20% (n = 96,000);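 active means blocking of liver enzyme CYP2C9 beyond about 50% at 5 µM, limit read from the data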
An asterisk follows results filed as active. Sampled rows, rich in hits. Any-hit rate of the full collection: about 31%.

SMILES	CYP2C9 activ	PLAP act	CYP2C19 inh	CYP2C19 activ	CYP2C9 inhib
CCOC(=O)Cn1nnnc1C(CC)N(Cc1cccs1)Cc1cc2ccc(OC)cc2[nH]c1=O (stereo not drawn)	0.1	1.3	96*	0	91*
O=C(NCCc1ccccc1)c1cccnc1N1CCCCCC1	0.4	1.2	72*	0.3	61*
CC(C)NS(=O)(=O)c1ccc(OCC(=O)Nc2ccc3c(c2)OCO3)c(Cl)c1	0.9	0.9	13	0.9	14
CC1CCN(C(=O)CSc2nnc(CN3CCOCC3)n2-c2ccccc2)CC1	1.2	1.5	-11	1.1	-20
N#Cc1cc2c(nc1SCC(O)CS(=O)(=O)Cc1ccc(Cl)cc1)CCCC2 (stereo not drawn)	0.2	1.4	59*	0.4	81*
N#CCC1c2ccccc2CCN1C(=O)Nc1cccc(Cl)c1 (stereo not drawn)	0.6	0.8	34	0.7	42
COc1ccc(OC)c(C2NC(=O)NC(C)=C2C(=O)Nc2ccc(C)cc2)c1 (stereo not drawn)	0.8	0.9	32	0.7	20
CS(=O)(=O)N1CCN(C(=O)c2ccc(F)cc2)CC1	1.2	0.9	-8	1.1	-24
O=C1CSc2ccc(C(=O)NCCC3=CCCCC3)cc2N1	1.1	0.8	-2	1	-5
O=C(c1oc2ccccc2c1N1CCCCC1)N1CCCCC1	0.9	0.6	21	0.8	11
COc1ccc(OC)c(-n2nnnc2SCC(=O)Nc2ccc3c(c2)OCCO3)c1	0.6	0.8	33	0.7	42
O=C(CN1CCN(c2ccc(F)cc2)CC1)Nc1ccc(F)c(F)c1	0.7	1	31	0.7	32
O=C(NC1CCCCC1)C1CCCN1S(=O)(=O)c1cccc2nsnc12 (stereo not drawn)	0.5	1	41	0.6	54*
CCC(=O)N1CCc2cc(Br)cc(S(=O)(=O)C3(C(=O)OC)CC3)c21	0.8	1.1	3	1	22
O=C(NCCc1cn2ccccc2n1)c1ccccc1F	0.9	1.1	18	0.8	8
Nc1nc(SCC(=O)Nc2ccccc2Sc2ccccc2)n[nH]1	0.5	2.3*	99*	0	51*
O=C(O)CSc1cccc2cccc(C(=O)O)c12	1	1.3	4	1	3
CCOC(=O)c1ccc(CNC(=O)Cn2nnc(-c3ccc(C)cc3)n2)o1	0.4	1	18	0.8	60*
C/C(N)=C(/C#N)C(=O)COC(=O)C1CCC(C(C)(C)C)CC1 (stereo not drawn)	0.2	1.6	90*	0.1	84*
Cc1sc2ncnc(NCc3cccs3)c2c1C	0.6	0.7	52*	0.5	42
CCCOc1cc(N(CC)CC)ccc1/C=C(/C#N)c1nc2ccc(C)cc2[nH]1	0.4	0.8	22	0.8	58*
COCCN(C(=O)Cc1cccs1)C(C(=O)NCc1ccc(OC)cc1)c1ccc(OC)cc1 (stereo not drawn)	0.3	1.7	38	0.6	65*
COc1ccc(NC(=O)CNS(=O)(=O)c2cccc3nonc23)c(OC)c1	0.3	0.9	72*	0.3	74*
CCc1nn2cc(-c3ccccc3)nc2s1	0.4	0.8	88*	0.1	59*
CN(CCc1ccccn1)C(=O)CN(C)S(=O)(=O)c1ccc2c(c1)c(=O)n(C)c(=O)n2C	0.7	1	-13	1.1	25
SMILES	CYP2C9 activ	PLAP act	CYP2C19 inh	CYP2C19 activ	CYP2C9 inhib
O=C(Cn1[nH]c(=O)c2ccccc2c1=O)NC1CCCCCC1	1	0.7	25	0.8	1
COc1ccc(OC)c(C2C(C#N)=C(N)Oc3c2c(C)nn3-c2cccc(Cl)c2)c1 (stereo not drawn)	0	1.2	83*	0.2	98*
COc1ccc(C2Nc3ccccc3C(=O)N2O)cc1OC (stereo not drawn)	0.9	0.8	23	0.8	9
COC(=O)c1ccc(CSc2nnc(NC(=O)C3CCCO3)s2)cc1 (stereo not drawn)	0.3	1.4	32	0.7	70*
COc1ccc(NC(=O)CSc2ccccn2)cc1OC	1.2	1.1	9	0.9	-21
COc1nnc(-c2ccc(N3CCOCC3)c(NC(=O)c3ccco3)c2)c2ccccc12	0.3	1	25	0.8	65*
CC(NC(=O)C1CCCN(S(=O)(=O)c2cccc3nonc23)C1)c1ccccc1 (stereo not drawn)	0.5	0.9	37	0.6	53*
COc1ccc(CCNC(=O)CCn2c(SCC#N)nc3ccccc3c2=O)cc1OC	0.4	1	42	0.6	60*
Fc1ccc(NCc2cn3ccccc3n2)cc1	0.7	1	84*	0.2	29
O=C(c1ccco1)N1CCN=C1SCc1ccccc1Cl	2.6*	0.6	21	0.8	-155
CN1CCN(C2=C(Cl)C(=O)N(Cc3ccccc3)C2=O)CC1	0.9	1.1	64*	0.4	14
CN(C)S(=O)(=O)c1ccc(S(=O)(=O)N(CC(=O)Nc2ccccc2)CC2CCCO2)cc1 (stereo not drawn)	0.1	0.8	21	0.8	90*
N#CC(C(=O)NC1CCCCC1)c1nc2ccccc2nc1N1CCOCC1 (stereo not drawn)	1	1.1	18	0.8	2
COc1cccc(-c2nnc(SCC(=O)OC(C)C)n2N)c1	0.9	0.9	29	0.7	8
CCCCCC(=O)Nc1cc(N(C)C)nc2ccccc12	0.9	0.9	-2	1	10
Cc1ccc2c(c1)C(c1ccncc1)=NNC(c1ccc(C(C)C)cc1)=N2	0.9	1	38	0.6	9
COc1ccc(CNC(=O)C(c2ccco2)N(Cc2cccs2)C(=O)Cc2cccs2)cc1 (stereo not drawn)	1.1	1	8	0.9	-6
COc1ccc(CC(=O)n2nc(-c3ccccc3)nc2NCc2ccco2)cc1	0.4	0.9	24	0.8	56*
O=C(O)c1cc2n(n1)C(C(F)(F)F)CC(c1ccco1)N2 (stereo not drawn)	0.4	0.9	5	0.9	62*
CCOC(=O)c1[nH]nc(-c2c(O)cc(C)cc2O)c1-c1csc(C)n1	0.9	2.1*	23	0.8	11
O=C(CNC(=O)c1ccc(Br)cc1)NCCc1nc2ccccc2[nH]1	0.4	1	29	0.7	58*
CS(=O)(=O)Nc1ccccc1C(=O)NCc1ccco1	0.5	1.3	25	0.8	49
COCCn1c(SCC(=O)N2CCCc3ccccc32)nnc1-c1ccco1	1.1	1.1	48	0.5	-6
COc1ccc(N2C(=O)CS/C2=C\[N+](=O)[O-])cc1	0.9	0.9	13	0.9	6
O=C(C1CCC1)N1CCc2cc(S(=O)(=O)NCc3ccco3)ccc21	0.5	0.7	27	0.7	48
O=C(NCCO)C(F)(F)C(F)(F)C(F)(F)OC(F)(C(=O)NCCO)C(F)(F)F (stereo not drawn)	0.6	1	2	1	38
c1ccc(CCc2nc(-c3cccnc3)no2)cc1	0.9	0.7	86*	0.1	10
